Measured values from PubChem BioAssay (Tox21).
Values joined by “and” are separate entries in the source; they are usually repeats but may differ in a detail not shown here. Equal entries are not always repeated. Results filed as inconclusive are left out. Entries that show only a call come without a potency. Some compounds were tested as several samples or in several runs, with calls that do not always agree. Active and inactive are the calls of the source. Calls come from the whole dose curve; as a rule, active = well fitted curve in the direction sought with a large enough effect in the repeat runs; inconclusive = weak or mixed curves; inactive = no such curve, though single readings can be large; an effect the other way counts as inactive or inconclusive.

Assays:
[1] = qHTS RealTime-Glo MT Cell Viability Assay in HEK293 cells - 16 hour (AID 1224872); note: nearly all actives have a fitted effect of over 50% in size; note: potency is the fitted concentration of half-maximal effect
Summary of the method: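 HEK293 cells seeded with NanoLuc/prosubstrate reagent, rested 5 h at 37 C, then dosed and kept at 37 C up to 40 h. Nonlytic real-time luminescence from viable cells read at 0, 8, 16, 24, 32 and 40 h.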

[2] = qHTS RealTime-Glo MT Cell Viability Assay in HEK293 cells - 40 hour (AID 1224874); settings: RealTime-Glo luminescence; max response: stronger effect = lower value; note: nearly all actives have a fitted effect of over 50% in size; note: potency is the fitted concentration of half-maximal effect
Summary of the method: (§1)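 Kinetic, non-lysing viability readout. Seed HEK293 (600/well) with reagent, incubate 5 h at 37 C/5% CO2, pin 23 nL compound in DMSO, incubate at 37 C, read luminescence at 0, 8, 16, 24, 32, 40 h.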

[3] = A CellTox Green Cytotoxicity Assay to monitor cytotoxicity in HepG2 cells - 16 hour (AID 1224876); note: nearly all actives have a fitted effect of over 45% in size; note: potency is the fitted concentration of half-maximal effect
Summary of the method: (§2)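 Cytotoxicity was tracked as dead-cell DNA fluorescence in HepG2 cells treated with test compounds at 37 C; each time-point value comes from one kinetic series spanning 0, 8, 16, 24, 32 and 40 h.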

[4] = qHTS RealTime-Glo MT Cell Viability Assay in HepG2 cells - 32 hour (AID 1224877); note: nearly all actives have a fitted effect of over 55% in size; note: potency is the fitted concentration of half-maximal effect
Summary of the method: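 HepG2 cells (600/well) were dispensed with RealTime-Glo reagents, incubated 5 h at 37 °C, then treated with compounds in DMSO for up to 40 h. Nonlytic NanoLuc luminescence reflecting viable cells was read at each stated time point.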

[5] = A CellTox Green Cytotoxicity Assay to monitor cytotoxicity in HepG2 cells - 24 hour (AID 1224878); note: nearly all actives have a fitted effect of over 45% in size; note: potency is the fitted concentration of half-maximal effect
Summary of the method: as §2

[6] = qHTS RealTime-Glo MT Cell Viability Assay in HEK293 cells - 0 hour (AID 1224880); note: nearly all actives have a fitted effect of over 45% in size; note: potency is the fitted concentration of half-maximal effect
Summary of the method: as §1

[7] = qHTS RealTime-Glo MT Cell Viability Assay in HepG2 cells - 8 hour (AID 1224873); note: nearly all actives have a fitted effect of over 55% in size
Summary of the method: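 HepG2 cells (600/well) mixed with RealTime-Glo MT reagent, settled 5 h at 37 C/5% CO2 before compound addition. Nonlytic NanoLuc luminescence from viable-cell prosubstrate reduction read repeatedly during 40 h treatment at 37 C.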

[8] = A CellTox Green Cytotoxicity Assay to monitor cytotoxicity in HepG2 cells - 40 hour (AID 1224879); note: nearly all actives have a fitted effect of over 40% in size; note: potency is the fitted concentration of half-maximal effect
Summary of the method: as §2

[9] = A CellTox Green Cytotoxicity Assay to monitor cytotoxicity in HEK293 cells - 24 hour (AID 1224875); note: nearly all actives have a fitted effect of over 45% in size; note: potency is the fitted concentration of half-maximal effect
Summary of the method: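 Real-time, in one plate: 600 HEK293 cells/well with dead-cell DNA dye, pinned compound after 5 h, 37 C incubation over 40 h; viable cells give no appreciable fluorescence.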

SMILES | Potency [1] | max response [2] | Potency [3] | Potency [4] | Potency [5] | Potency [6] | Potency [7] | Potency [8] | Potency [9] | Potency [2]
CCNS(=O)(=O)C(F)(F)C(F)(F)C(F)(F)C(F)(F)C(F)(F)C(F)(F)C(F)(F)C(F)(F)F | inactive | 23.4% (inactive) | inactive | inactive | inactive | inactive |  |  |  | 
Oc1cc(Cl)cc(Cl)c1 |  |  | inactive | inactive | inactive | inactive | inactive | inactive |  | 
Nc1nc(N)nc(Cl)n1 | inactive | 1.73% (inactive) |  | inactive | inactive | inactive |  | inactive | inactive | 
CC1=C2C[C@H]3[C@@H](CC=C4C[C@@H](O)CC[C@@]43C)[C@@H]2CC[C@]12O[C@@H]1C[C@H](C)CN[C@H]1[C@H]2C |  |  |  | inactive |  | inactive | inactive | 26.8 µM (active) |  | 16.9 µM (active)
CCCCC(CC)COC(=O)c1ccccc1C(=O)OCC(CC)CCCC (centres undefined) | inactive | 1.87% (inactive) | inactive | inactive |  | inactive | inactive | inactive |  | 
COC(=O)N(OC)c1ccccc1COc1ccn(-c2ccc(Cl)cc2)n1 |  |  | inactive | inactive | inactive | inactive |  | inactive | inactive | 13.8 µM (active)
CC(C)c1c(CN(C)C(C)Cc2ccccc2)n(C)n(-c2ccccc2)c1=O (centres undefined) |  |  | inactive |  | inactive | inactive |  |  | inactive | 
C=CCOC(=O)c1ccccc1N | inactive | -17.8% (inactive) |  | inactive | inactive | inactive | inactive | inactive |  | 
CCN(CC)CCN1C(=O)CN=C(c2ccccc2F)c2cc(Cl)ccc21 |  | -8.22% (inactive) | inactive |  | inactive | inactive | inactive | inactive | inactive | 
CCOP(=O)(OCC)Oc1nc(Cl)c(Cl)cc1Cl |  | -5.34% (inactive) | inactive | inactive |  | inactive | inactive | inactive | inactive | 
CCOP(=S)(OCC)Oc1cc(C)nc(N(CC)CC)n1 |  | 2.8% (inactive) | inactive | inactive | inactive | inactive |  |  | inactive | 
CN(C)c1ccc(N)cc1 | 42.6 µM (active) |  | inactive | inactive | inactive | inactive |  | inactive | inactive | 47.8 µM (active)
CCC(C)Br (centres undefined) |  |  | inactive |  | inactive | inactive | inactive | inactive | inactive | 
Cc1c([N+](=O)[O-])cc2c(c1[N+](=O)[O-])C(C)(C)CC2(C)C | inactive | -1.57% (inactive) | inactive | inactive | inactive | inactive | inactive |  |  | 
CCN(CC)C(=S)S |  |  | inactive | inactive and 21.9 µM (active) | inactive and 7.72 µM (active) and 21.9 µM (active) | inactive | inactive | 17.5 µM (active) and 6.13 µM (active) and 19.5 µM (active) |  | 24.8 µM (active) and 4.34 µM (active) and 11 µM (active)
O=S(=O)(NS(=O)(=O)C(F)(F)F)C(F)(F)F |  |  |  | inactive | 48.9 µM (active) | inactive | inactive | 48.9 µM (active) | inactive | 1.94 µM (active)
CCC(C)Nc1c([N+](=O)[O-])cc(C(C)(C)C)cc1[N+](=O)[O-] (centres undefined) |  | -8.53% (inactive) |  | inactive | inactive | inactive | inactive | inactive | inactive | 
CCC1(CC)C(=O)N=C(O)NC1=O |  | -0.914% (inactive) | inactive | inactive | inactive | inactive | inactive | inactive | inactive | 
CCc1cccc(C)c1N(C(=O)CCl)[C@@H](C)COC | inactive | -25.5% (inactive) | 49 µM (active) |  | 49 µM (active) | inactive |  | 49 µM (active) |  | 
COCCC#N |  | 7.47% (inactive) | inactive | inactive | inactive | inactive | inactive | inactive | inactive | 

SMILES | Potency [1] | max response [2] | Potency [3] | Potency [4] | Potency [5] | Potency [6] | Potency [7] | Potency [8] | Potency [9] | Potency [2]
Oc1ccc2[nH]cc(CCCCN3CC=C(c4ccccc4)CC3)c2c1 | 9.52 µM (active) |  | inactive | inactive | 19 µM (active) | inactive | inactive | 23.9 µM (active) | inactive | 
O=[N+]([O-])c1ccc(CCl)cc1 | inactive |  |  | inactive |  | inactive |  | inactive | inactive | 
N#Cc1c[nH]cc1-c1cccc2c1OC(F)(F)O2 |  |  | inactive | inactive |  | inactive | inactive | 13.8 µM (active) |  | 6.16 µM (active)
N#Cc1sc2c(=O)c3ccccc3c(=O)c=2sc1C#N | 11 µM (active) |  | 17.4 µM (active) | 11 µM (active) | 12.3 µM (active) | 7.76 µM (active) |  | 13.8 µM (active) | 21.9 µM (active) | 17.4 µM (active)
O=[N+]([O-])C(Br)Br | 55 µM (active) |  |  | inactive | inactive | inactive | inactive |  |  | 55 µM (active)
CN/C(=N\[N+](=O)[O-])NCc1cnc(Cl)s1 |  | -7.42% (inactive) | inactive | inactive | inactive | inactive |  | inactive | inactive | 
O.O.O.O=C([O-])[C@H]([O-])[C@@H]([O-])C(=O)[O-].O=C([O-])[C@H]([O-])[C@@H]([O-])C(=O)[O-].[K+].[K+].[Sb+3].[Sb+3] |  |  | inactive |  | inactive | inactive |  |  | inactive | 
Cc1ccc2cc3c(ccc4ccccc43)c3c2c1CC3 | inactive | 6.91% (inactive) | inactive |  |  | inactive | inactive | 6.93 µM (active) |  | 
Oc1cccc(Cl)c1Cl |  |  | inactive | inactive | inactive | inactive | inactive | inactive | inactive | 
CCOC(=O)CCN(SN(C)C(=O)Oc1cccc2c1OC(C)(C)C2)C(C)C | inactive | -6% (inactive) | inactive |  | inactive | inactive |  | inactive |  | 
c1ccc(N=NNc2ccccc2)cc1 | inactive | -3.75% (inactive) |  | inactive |  | inactive |  | 49 µM (active) | 50.7 µM (active) | 
CC(Cc1ccc(OCC(=O)O)cc1)NCC(O)c1csc(C(F)(F)F)n1 (centres undefined) |  | -5.31% (inactive) | inactive | inactive | inactive | inactive | inactive | inactive | inactive | 
BrCC(Br)(Br)Br | 25.5 µM (active) |  | inactive | inactive |  | inactive |  | inactive | inactive | 45.3 µM (active)
Oc1ccc([C@H]2CNCc3c2ccc(O)c3O)cc1O |  | -21.9% (inactive) | 23.9 µM (active) | inactive | 26.8 µM (active) | inactive |  | 26.8 µM (active) | 26.8 µM (active) | 
c1ccc(Nc2ccc(Nc3ccccc3)cc2)cc1 | 19.4 µM (active) |  | inactive | inactive | inactive |  |  |  |  | 19.4 µM (active)
CNN |  | 9.14% (inactive) | inactive | inactive | inactive | inactive | inactive | inactive | inactive | 
Cc1cc(C2CC2)nc(Nc2ccccc2)n1 |  |  |  |  |  | inactive |  |  | inactive | 21.9 µM (active)
CC1(C)[C@H](/C=C2\CCSC2=O)[C@@H]1C(=O)OCc1coc(Cc2ccccc2)c1 |  |  | inactive | inactive | inactive | inactive |  | inactive | inactive | 
CC1(C)C(C=C(Cl)Cl)C1C(=O)OC(C#N)c1ccc(F)c(Oc2ccccc2)c1 (centres undefined) |  | -18.6% (inactive) | inactive | inactive | inactive | inactive |  |  | inactive | 
C[C@]12CC[C@H]3[C@@H](CCC4=CC(=O)CC[C@@H]43)[C@@H]1CC[C@@H]2OC(=O)CCc1ccco1 |  | -8.1% (inactive) | inactive | inactive | inactive | inactive | inactive | inactive |  | 
